Where “and” joins values, the source holds several entries; their conditions need not be identical. Identical values can stand only once. Inconclusive results are not listed. Where a call stands in place of a potency, no number is given. Calls of active or inactive are those of the source. Unless noted, calls follow the shape of the dose curve; as a rule, active = well fitted curve in the direction sought with a large enough effect; inconclusive = small, poorly fitted or top-dose-only effect, or another doubt; inactive = no such curve, though single readings can be large; an effect the other way counts as inactive or inconclusive.
Columns and labels:
[1] = Cell Viability - BJ (AID 421; calls by dose curve;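 also: potency is read from the fitted curve at half-maximal effect; cells exposed to compound for 40 hours at 37 °C before readout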); conditions: BJ fibroblast viability, qHTS
Method in brief: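 Cytotoxicity as drop in intracellular ATP (CellTiter-Glo, 20 min RT) after 40 hr compound exposure of BJ fibroblasts at 37 °C. Titrations scaled between DMSO and 100 uM tamoxifen, Hill-fitted for AC50.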

[2] = Cell Viability - Jurkat (AID 426;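 active = dose-dependent loss of cell ATP signal giving a full or clear fitted curve, ranked by lower potency value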;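 also: potency is read from the fitted curve at half-maximal effect; cells exposed to compound for 40 hours at 37 °C before ATP read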); conditions: qHTS
Method in brief: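 Jurkat (Clone E6-1) cells, 5000/well in complete medium, exposed to compounds for 40 hr at 37C; intracellular ATP measured by CellTiter-Glo luminescence after 20 min at room temperature. AC50 from Hill fits.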

[3] = Cell Viability - Hek293 (AID 427;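 active = compounds whose dose-response curve shows a full or clear partial loss of cell viability, called from curve shape rather than a numeric limit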;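 also: potency is read from the fitted curve at half-maximal effect; cells exposed to compound for 40 hours at 37 °C before reading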); conditions: qHTS
Method in brief: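 Luminescent ATP content (CellTiter-Glo, 20 min at room temperature) was measured after a 40 hr, 37 °C compound exposure of HEK293 cells. AC50 values came from Hill-equation fits of qHTS concentration-response data normalized to DMSO and 100 uM tamoxifen.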

[4] = Cell Viability - HepG2 (AID 433; calls by dose curve;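 also: potency is read from the fitted curve at half-maximal effect; potency for ATP loss meaning cytotoxicity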); conditions: qHTS
Method in brief: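 ATP luminescence (CellTiter-Glo) after 40 h compound exposure, 37 °C, HepG2, 1500 cells/well, complete medium. Normalized: DMSO = basal, 100 uM tamoxifen = 100% inhibition. AC50 via standard Hill equation.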

[5] = Cell Viability - SK-N-SH (AID 435; calls by dose curve; also: potency is read from the fitted curve at half-maximal effect); conditions: SK-N-SH neuroblastoma cell viability qHTS
Method in brief: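 CellTiter-Glo ATP luminescence, 20 min RT read; cells pre-plated 5 hr, compound 40 hr at 37 °C, 1500 cells/well, complete medium. Normalized DMSO = 0, 100 uM tamoxifen = 100% inhibition; Hill-fit AC50.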

[6] = Cell Viability - Renal Proximal Tubule (AID 545); conditions: renal proximal tubule cells viability; series mostly up to 91.7 µM; also: nearly all actives have a fitted effect of over 40% in size
Method in brief: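 Rat kidney proximal tubule cells, freshly isolated; 1000 cells/well, 5 hr settle, compound 40 hr 37 °C. CellTiter-Glo 20 min RT, luminescence read. AC50 by standard Hill fit.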

[7] = Cellular Toxicity (caspase-3) HUV-EC-C (AID 656); conditions: HUV-EC-C cells, caspase-3 activation (apoptosis), vehicle = 0, 100 µM tamoxifen = 100%; series mostly up to 92.2 µM
Method in brief: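 Luminescent caspase-3/7 activation (aminoluciferin substrate cleavage) in HUV-EC-C cells after 16 hr compound exposure, 37°C. Signal normalized to DMSO basal and 100 uM tamoxifen as 100%; AC50 from concentration-response fitted with the Hill equation.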

[8] = Cellular Toxicity (caspase-3) SHSY5Y (AID 657); conditions: SH-SY5Y caspase-3 activation, DMSO zero, 10 µM staurosporine = 100%; series mostly up to 91.7 µM
Method in brief: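 Luminescent caspase-3/7 readout (aminoluciferin release) in SH-SY5Y cells after 16 h compound exposure in complete medium. Activity scaled between DMSO basal and 10 uM staurosporine as 100%; concentration-response fitted to Hill equation for AC50.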

[9] = Cellular Toxicity (caspase-3) MRC-5 (AID 659); conditions: MRC-5 cells, luminescence, normalized: DMSO 0%, 10 µM staurosporine 100%; series mostly up to 91.7 µM
Method in brief: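 Luminescence from caspase-cleaved aminoluciferin substrate (Caspase-Glo 3/7, 1 hr RT) reports caspase 3/7 activity in MRC-5 lung fibroblasts after 16 hr compound exposure. Normalized to DMSO basal and 10 uM staurosporine as 100%; AC50 from Hill fits.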

[10] = MultiTox-Fluor Cytotoxicity Assay - LYMP1-002 - Live Cells (AID 955); conditions: LYMP1-002 lymphoblastoid live-cell protease fluorescence viability; series mostly up to 46.1 µM
Method in brief: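 Human lymphoblastoid LYMP1-002 cells, 2500/well, treated 16 h at 37 C in complete medium. Live-cell protease activity via GF-AFC fluorescence (Ex/Em 405/510) after 60 min reagent incubation; AC50 from Hill fits.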

[11] = Cell Viability - LYMP1-003 - Assay at 24 hr (AID 963); conditions: LYMP1-003 lymphoblastoid cell viability; series mostly up to 92.2 µM
Method in brief: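 Human lymphoblastoid LYMP1-003 cells, 2500/well, treated 24 h at 37 C in complete medium. Viability read as intracellular ATP by CellTiter-Glo luminescence after 30 min at room temperature; AC50 from Hill-equation fits of qHTS concentration-response.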

[12] = Cell Viability - LYMP2-009 (AID 968); conditions: LYMP2-009 lymphoblastoid cell viability; series mostly up to 92.2 µM; also: nearly all actives have a fitted effect of over 55% in size
[13] = Cell Viability - LYMP2-017 (AID 972); conditions: LYMP2-017 lymphoblastoid cell viability; series mostly up to 92.2 µM; also: nearly all actives have a fitted effect of over 55% in size
Method in brief: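 LYMP2-017 human lymphoblastoid cells (2500/well) settled 5 hr at 37 C, then exposed to compound 24 hr at 37 C in complete medium. Viability taken as intracellular ATP by CellTiter-Glo luminescence after 30 min at RT; AC50 from Hill fits.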

[14] = Cell Viability - LYMP2-025 (AID 976); conditions: LYMP2-025 lymphoblastoid cell viability; series mostly up to 92.2 µM
Method in brief: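 Human lymphoblastoid LYMP2-025 cells, 2500/well, exposed 24 h at 37 C in complete medium in 1536-well qHTS. Viability as cellular ATP by CellTiter-Glo luminescence; AC50 from Hill fits of concentration-response data.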

[15] = Cell Viability - LYMP2-016 (AID 984); conditions: LYMP2-016 lymphoblastoid cell viability, qHTS; series mostly up to 92.2 µM; also: nearly all actives have a fitted effect of over 55% in size
Method in brief: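 qHTS, 1536-well: 2500 LYMP2-016 cells/well, 5 hr 37 C, compound added, 24 hr 37 C, CellTiter-Glo 30 min RT, luminescence. Tetraoctylammonium bromide positive control. AC50 via Hill fit.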

[16] = Cell Viability - LYMP2-024 (AID 988); conditions: LYMP2-024 lymphoblastoid cell viability; series mostly up to 92.2 µM; also: nearly all actives have a fitted effect of over 60% in size
Method in brief: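 Human lymphoblastoid LYMP2-024 cells (2500/well) rested 5 hr, then treated with compound for 24 hr at 37 C in complete medium. Viability was measured as intracellular ATP by CellTiter-Glo luminescence. AC50 values came from Hill-equation fits.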

[17] = qHTS Assay for Identification of Small Molecule Inducers of Hypoxia Response (AID 2120; active = well fitted curve in the direction sought with a large enough effect in the signal ratio, with a control signal flat, not every such curve was filed as active; the % refers to the signal ratio); conditions: hypoxia response reporter cells, beta-lactamase ratio readout; series mostly up to 104 µM
Method in brief: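 HRE-bla ME-180 cells in Opti-MEM with 0.5% dialyzed FBS, pre-plated 4-5 h, then compound titration for 17 h at 37 degrees Celsius. CCF4 loaded 2.5 h at room temperature; 460/530 nm ratio gave %Activity and AC50 for induction.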

[18] = qHTS assay for small molecule agonists of retinoid X receptor alpha signaling (AID 588544); conditions: HEK293T RXRa-UAS-bla, beta-lactamase reporter, 18 h; 530 nm emission
[19] = target: Peroxisome proliferator-activated receptor alpha (Homo sapiens) (UniProt Q07869); experiment: qHTS assay for small molecule agonists of the peroxisome proliferator-activated receptor alpha (PPARalpha) signaling pathway (AID 651778); conditions: PathHunter PPARalpha complementation, chemiluminescence, 6 h; stronger effect = higher value
Chain of Peroxisome proliferator-activated receptor alpha (Homo sapiens) (Q07869 whole entry, looked up): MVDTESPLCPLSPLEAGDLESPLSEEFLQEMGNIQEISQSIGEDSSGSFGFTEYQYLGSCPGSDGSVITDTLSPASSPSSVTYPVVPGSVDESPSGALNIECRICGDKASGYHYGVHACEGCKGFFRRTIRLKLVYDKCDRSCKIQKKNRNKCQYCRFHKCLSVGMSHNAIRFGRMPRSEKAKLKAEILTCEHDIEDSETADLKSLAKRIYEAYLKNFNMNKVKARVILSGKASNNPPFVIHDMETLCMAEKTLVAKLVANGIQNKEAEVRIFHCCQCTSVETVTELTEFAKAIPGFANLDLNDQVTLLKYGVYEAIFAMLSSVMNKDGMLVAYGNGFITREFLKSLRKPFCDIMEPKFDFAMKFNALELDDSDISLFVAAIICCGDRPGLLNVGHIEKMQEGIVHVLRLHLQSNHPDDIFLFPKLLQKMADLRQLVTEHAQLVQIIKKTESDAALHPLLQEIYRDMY
Method in brief: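 Cells plated at 2,000/well and held overnight at 37 C, 5% CO2, then compound added by pin tool for 6 hr; after PathHunter detection reagent and 60 min at room temperature, chemiluminescence from enzyme complementation was read.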

[20] = qHTS assay for small molecule agonists of the antioxidant response element (ARE) signaling pathway measured by Nrf2-dependant transcriptional activity - cell viability counter screen (AID 720653; active = well fitted curve in the direction sought with a large enough effect in the repeat runs; an effect the other way counts as inactive or inconclusive); conditions: ARE-bla HepG2 viability, CellTiter-Glo ATP luminescence, 16 h; stronger effect = lower value
Method in brief: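 ARE-bla HepG2 cells (2,000/well) rested 5 hrs at 37C/5% CO2, then exposed to compounds in DMSO for 16 hrs. Viability was read in the same wells as intracellular ATP by luminescence, 30 min at room temperature after reagent addition.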

Structure (SMILES)	Potency [1]	Potency [2]	Potency [3]	Potency [4]	Potency [5]	outcome [6]	outcome [7]	outcome [8]	outcome [9]	outcome [10]	outcome [11]	Potency [12]	Potency [13]	Potency [14]	Potency [15]	Potency [16]	Potency [17]	max response [18]	max response [19]	max response [20]
N#C/C(N)=C(/N)C#N	> 92 µM (inactive)	> 92 µM (inactive)	> 92 µM (inactive)	> 92 µM (inactive)	> 92 µM (inactive)	inactive	inactive	inactive	inactive	inactive	inactive	inactive	inactive	inactive	inactive	inactive	inactive	-4.63%	-0.162% (inactive)	-10.7% (inactive)
COC(=O)Nc1nc2ccccc2[nH]1	> 92 µM (inactive)	3.38 µM (active)	> 92 µM (inactive)	> 92 µM (inactive)	> 92 µM (inactive)		inactive	inactive	inactive	inactive	inactive	inactive	inactive	inactive	inactive	inactive	inactive		-5.67% (inactive) and 0.607% (inactive)	0.0482% (inactive) and -1.74% (inactive)
O=[N+]([O-])c1ccc2c3c(cccc13)CC2	> 92 µM (inactive)	> 92 µM (inactive)	> 92 µM (inactive)	> 92 µM (inactive)	> 92 µM (inactive)	inactive	inactive	inactive	inactive	inactive	inactive	inactive	inactive	inactive	inactive	inactive	inactive	20.4% and -8.69%	-11.3% (inactive) and -0.119% (inactive)	3.04% (inactive) and 5.87% (inactive)
Oc1cccc(Cl)c1	> 92 µM (inactive)	> 92 µM (inactive)	> 92 µM (inactive)	> 92 µM (inactive)	> 92 µM (inactive)	inactive	inactive	inactive	inactive	inactive	inactive	inactive	inactive	inactive	inactive	inactive	inactive	-0.644%	16.7% (inactive)	-6.82% (inactive)
Nc1cc(Cl)cc(C(=O)O)c1Cl	> 92 µM (inactive)	> 92 µM (inactive)	> 92 µM (inactive)	> 92 µM (inactive)	> 92 µM (inactive)	inactive	inactive	inactive	inactive	inactive	inactive	inactive	inactive	inactive	inactive	inactive	inactive	-12.3% and -7.66%	9.46% (inactive) and -1.59% (inactive)	-8.07% (inactive) and -24.7% (inactive)
Nc1ccccc1-c1ccccc1	> 92 µM (inactive)	> 92 µM (inactive)	> 92 µM (inactive)	> 92 µM (inactive)	> 92 µM (inactive)	inactive	inactive	inactive	inactive	inactive	inactive	inactive	inactive	inactive	inactive	inactive	inactive	14.6%	-2.98% (inactive)	-2.88% (inactive)
